We go through 30 compounds from PubChem BioAssay (NCATS).

Assay [1] is described as follows: qHTS for Inhibitors of the Functional Ribonucleoprotein Complex (vRNP) of Lassa (LASV) Arenavirus: LASV Primary Screen - GLuc reporter signal (AID 1347082; calls by dose curve; tested in HEK293 reporter line; note: nearly all actives have a fitted effect of over 60% in size). (In qHTS, concentration-response curves come from the screen itself.)
Assay [2] in a line: qHTS for Inhibitors of the Functional Ribonucleoprotein Complex (vRNP) of Lassa (LASV) Arenavirus: Viability assay - alamar blue signal for LASV Primary Screen (AID 1347083; calls by dose curve; tested in HEK293 reporter line; note: nearly all actives have a fitted effect of over 80% in size).
Assay [3] is described as follows: qHTS for Inhibitors of the Functional Ribonucleoprotein Complex (vRNP) of Lymphocytic Choriomeningitis Arenaviruses (LCMV): Viability assay - alamar blue signal for LCMV Primary Screen (AID 1347085; calls by dose curve; tested in HEK293 reporter line; note: nearly all actives have a fitted effect of over 80% in size).
Assay [4] has as its target Nucleoprotein (Lymphocytic choriomeningitis virus (strain Armstrong)) (UniProt P09992). Nature of the assay: qHTS for Inhibitors of the Functional Ribonucleoprotein Complex (vRNP) of Lymphocytic Choriomeningitis Arenaviruses (LCMV): LCMV Primary Screen - GLuc reporter signal (AID 1347086). Note: nearly all actives have a fitted effect of over 70% in size.

Inconclusive results are not listed. Values without a mark were called inactive. The source made the active and inactive calls. Unless noted, calls come from the whole dose curve.
Potency is the fitted concentration of half-maximal effect.

Sequence of Nucleoprotein (Lymphocytic choriomeningitis virus (strain Armstrong)) (P09992 whole entry, looked up): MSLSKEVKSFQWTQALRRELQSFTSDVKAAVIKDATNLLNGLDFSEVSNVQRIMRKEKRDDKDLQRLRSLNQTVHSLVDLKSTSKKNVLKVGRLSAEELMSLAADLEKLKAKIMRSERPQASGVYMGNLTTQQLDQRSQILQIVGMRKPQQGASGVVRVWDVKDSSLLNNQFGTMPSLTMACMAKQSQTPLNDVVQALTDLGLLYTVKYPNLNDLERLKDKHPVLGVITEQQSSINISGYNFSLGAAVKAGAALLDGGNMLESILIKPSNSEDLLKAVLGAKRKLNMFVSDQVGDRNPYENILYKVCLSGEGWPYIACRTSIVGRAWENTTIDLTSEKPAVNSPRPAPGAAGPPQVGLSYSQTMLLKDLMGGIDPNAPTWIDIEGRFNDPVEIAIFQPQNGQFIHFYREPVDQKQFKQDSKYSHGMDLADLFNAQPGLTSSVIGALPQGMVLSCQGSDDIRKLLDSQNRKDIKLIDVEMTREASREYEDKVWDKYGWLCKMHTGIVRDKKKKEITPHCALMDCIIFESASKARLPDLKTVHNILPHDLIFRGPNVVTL

In the case of `CCC1CCC(=O)O1` (stereo not given), the Potency entry in assay [1], in assay [2], in assay [3] and in assay [4] was “inactive” throughout.
Regarding `COc1c2n(C)ccc3c-2n(c(=O)c1=O)c1ccccc31`, the Potency entry in assay [1], in assay [2], in assay [3] and in assay [4] was “inactive” each time.
For `CS(=O)(=O)N1CCN(Cc2cc3nc(-c4cccc5[nH]ncc45)nc(N4CCOCC4)c3s2)CC1`, the Potency was 1720 nM (active) in assay [1], 968 nM (active) in assay [2], 1220 nM (active) in assay [3] and 1370 nM (active) in assay [4].
As to `COc1cc2c(=O)c(-c3ccc(O)cc3)coc2cc1OC1OC(CO)C(O)C(O)C1O` (stereo not given), the Potency result in assay [1], in assay [2], in assay [3] and in assay [4] was “inactive” throughout.
On to `CC(=O)OC1[C@H](Oc2c(O)c(C)c3c4c2[C@@H](C)CC[C@@H]4[C@@H](C)C[C@@H]3C=C(C)C)OC[C@@H](O)[C@@H]1O` (stereo not given in full), for which the Potency entry in assay [1], in assay [2], in assay [3] and in assay [4] was “inactive” each time.
As to `CCC(C)c1nccnc1OC` (stereo not given), the Potency result in assay [1], in assay [2], in assay [3] and in assay [4] was “inactive” throughout.
Turning to `COc1ccc2c(=O)c(-c3ccccc3)c(C)oc2c1`, the Potency entry in assay [1], in assay [2], in assay [3] and in assay [4] was “inactive” in each case.
For the compound `CC1=CC(=O)C2=C(C)C[C@@H]3OC(=O)[C@@H](C)[C@H]3C=C12`, the Potency entry in assay [1], in assay [2], in assay [3] and in assay [4] was “inactive” throughout.
With `C[C@]12C=CC(=O)N[C@@H]1CC[C@H]1[C@H]3CC[C@@H](C(=O)Nc4cc(C(F)(F)F)ccc4C(F)(F)F)[C@@]3(C)CC[C@@H]12`, the Potency result in assay [1], in assay [2], in assay [3] and in assay [4] was “inactive” each time.
With `CCC/C=C/CO`, the Potency entry in assay [1], in assay [2], in assay [3] and in assay [4] was “inactive” each time.
As for `C=C(CC[C@@H](O)C(C)(C)O)[C@H]1CC[C@]2(C)[C@@H]1CCC1[C@@]3(C)CC[C@H](O)C(C)(C)C3CC[C@]12C` (stereo not given in full), the Potency result in assay [1], in assay [2], in assay [3] and in assay [4] was “inactive” each time.
`CC/C=C\CCOC(=O)c1ccccc1`: the Potency result in assay [1], in assay [2], in assay [3] and in assay [4] was “inactive” throughout.
With `CC/C=C\CCOC(C)=O`, the Potency entry in assay [1], in assay [2], in assay [3] and in assay [4] was “inactive” throughout.
On to `COc1ccc(C(=O)OCCc2ccc(O)cc2)cc1`, for which the Potency result in assay [1], in assay [2], in assay [3] and in assay [4] was “inactive” throughout.
In the case of `CSCC[C@@H](N)C(=O)O`, the Potency entry in assay [1], in assay [2], in assay [3] and in assay [4] was “inactive” throughout.
For the compound `CC(C)=CC(=O)O[C@@H]1Cc2cc3ccc(=O)oc3cc2OC1(C)C`, the Potency result in assay [1], in assay [2], in assay [3] and in assay [4] was “inactive” in each case.
In the case of `CC(=O)c1ccc(C)cc1`, the Potency entry in assay [1], in assay [2], in assay [3] and in assay [4] was “inactive” in each case.
`CC(COc1ccc(/C=C/c2ccccc2)cc1)[N+](C)(C)C` (stereo not given): the Potency entry in assay [1], in assay [2], in assay [3] and in assay [4] was “inactive” throughout.
As to `O=C1CCCC2[C@@H]3CCC[N@+]4([O-])CCC[C@H](CN12)C34` (stereo not given in full), the Potency entry in assay [1], in assay [2], in assay [3] and in assay [4] was “inactive” each time.
Consider `C=C(C)[C@@H]1CCC2(C(=O)O)CC[C@]3(C)[C@H](CC[C@@H]4[C@@]5(C)CCC(=O)C(C)(C)[C@@H]5CC[C@]43C)[C@@H]12` (stereo not given in full), for which the Potency entry in assay [1], in assay [2], in assay [3] and in assay [4] was “inactive” throughout.
As for `Cc1c(O)c(C)c2c(c1O)C(=O)C[C@@H](c1ccccc1)O2`, the Potency result in assay [1], in assay [2], in assay [3] and in assay [4] was “inactive” each time.
Turning to `COc1c(C)c2c(c(O)c1CC=C(C)CCC(=O)O)C(=O)OC2`, the Potency in assay [1] was 6110 nM (active); in assay [2] it was 3850 nM (active); in assay [3], 13700 nM (active); in assay [4], 7690 nM (active).
On the same counts, the results for `O=C(O)COc1ccc(Cl)cc1CO` are “inactive”, “inactive”, “inactive” and “inactive”.
Regarding `C/C=C1/CN2C3CC1C(CO)(C(=O)OC)C2Cc1c3n(C)c2ccccc12` (stereo not given), the Potency entry in assay [1], in assay [2], in assay [3] and in assay [4] was “inactive” in each case.
Take `CCCCC[C@H](O)C=C[C@H]1[C@H](O)CC(=O)[C@H]1CCCCCCC(=O)O`: the Potency entry in assay [1], in assay [2], in assay [3] and in assay [4] was “inactive” each time.
As to `OCCC(O)CO` (stereo not given), the Potency entry in assay [1], in assay [2], in assay [3] and in assay [4] was “inactive” each time.
On to `O=C(CNC(=O)c1ccccc1)c1ccccc1`, for which the Potency entry in assay [1], in assay [2], in assay [3] and in assay [4] was “inactive” each time.
Regarding `CC/C=C\CCOC(=O)C(C)C`, the Potency result in assay [1], in assay [2], in assay [3] and in assay [4] was “inactive” each time.
Consider `COc1cc2c(c(OC)c1OC)-c1c(cc(OC)c(OC)c1OC)CC(C)C(C)C2` (stereo not given), for which the Potency entry in assay [1], in assay [2], in assay [3] and in assay [4] was “inactive” in each case.
For `COCCOCCOCCOCCOC`, the Potency entry in assay [1], in assay [2], in assay [3] and in assay [4] was “inactive” in each case.
